Hits are enriched below; roughly 3% of the tested compounds scored in any of these assays.
SENP7 inh – inhibitors of human SENP7 protease. Q9BQF6. AID 434973. inhibition, % at 5 µM. actives 1.5% (n = 330,000). recombinant SENP7, Z-RLRGG-aminoluciferin luminescence, 40 min;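 active means inhibition above about 50% at the single test dose, limit read from the data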
Target sequence (Q9BQF6 706-1050 limits assumed): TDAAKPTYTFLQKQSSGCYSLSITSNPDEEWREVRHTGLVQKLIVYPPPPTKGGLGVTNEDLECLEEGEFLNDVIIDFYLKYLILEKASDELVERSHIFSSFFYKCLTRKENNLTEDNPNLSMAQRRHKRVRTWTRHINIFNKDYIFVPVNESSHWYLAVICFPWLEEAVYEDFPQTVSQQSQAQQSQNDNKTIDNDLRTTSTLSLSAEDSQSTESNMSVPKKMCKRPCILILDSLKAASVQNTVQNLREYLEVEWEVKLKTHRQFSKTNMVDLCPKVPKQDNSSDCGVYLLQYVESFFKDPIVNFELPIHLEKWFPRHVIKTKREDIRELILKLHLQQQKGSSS
SENP8 block-1 – blocks human SENP8 cleavage of Nedd8 substrate | Q96LD8 | recombinant SENP8, Nedd8 substrate fluorescence | inhibition, % at 20 µM | actives 0.64% (n = 360,000); in the data active means inhibition mostly above about 40%, no sharp cut-off; inactive means mostly below about 27%
Target sequence (Q96LD8 whole entry, looked up): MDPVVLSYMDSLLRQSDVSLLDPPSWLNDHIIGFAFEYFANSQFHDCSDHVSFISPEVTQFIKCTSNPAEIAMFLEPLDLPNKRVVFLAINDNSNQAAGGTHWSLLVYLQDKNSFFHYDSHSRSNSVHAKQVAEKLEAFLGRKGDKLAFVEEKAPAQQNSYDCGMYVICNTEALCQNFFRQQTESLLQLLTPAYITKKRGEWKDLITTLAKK
TRAIL sens C8 – sensitizes caspase-8 expressing cells to TRAIL; NB7+C8 cells + TRAIL, ATPlite viability luminescence; inhibition (viability loss, TRAIL sensitization), % at 10 µM; actives 1% (n = 360,000);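 active means compounds causing at least 50% loss of cell viability in the single-dose screen, relative to plate controls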
SENP8 block-2 – blocks the human protease SENP8. purified SENP8, Z-RLRGG-aminoluciferin cleavage, luminescence. inhibition, % at 10 µM. actives 1.2% (n = 330,000); in the data active means inhibition above about 50%
SENP6 inh – blocks the human protease SENP6; Q9GZR1; Recombinant SENP6 catalytic domain, aminoluciferin luminescence; inhibition, % at 10 µM; actives 1.8% (n = 330,000); AID 2599;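 active means inhibition above about 50% at the single tested dose, limit read from the data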
PPC-1+TRAIL kill – PPC-1 cancer cell killing with TRAIL present; AID 1443; actives 0.41% (n = 220,000); cell killing (% activity), % at 4 µM or 5 µM; PPC-1 cells + TRAIL, ATPLite viability luminescence;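 active means cell killing above 50% in the first pass at 4 µM, then a duplicate retest at 5 µM averaging 50% or more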
A number is an active result.

Results for O=C(CSc1nnc(SCc2ccccc2)s1)N/N=C/c1ccc(C(=O)O)cc1 ?
SENP7 inh: inactive; SENP8 block-1: inactive; TRAIL sens C8: inactive; SENP8 block-2: 51; SENP6 inh: inactive; PPC-1+TRAIL kill: inactive

Results for CCOc1cc(C=NNC(=O)N(c2ccccc2)c2ccccc2)ccc1O ?
SENP8 block-1: inactive; TRAIL sens C8: 62.6

What do the screens show for `CN(C)c1ccc(/C=C/c2ccc3c4ccccc4ccc3[n+]2-c2ccccc2)cc1`?
SENP8 block-1: inactive; TRAIL sens C8: 63; PPC-1+TRAIL kill: 68

Results for COc1ccc(C=Cc2ccc3ccccc3n2)c(OC)c1 ?
SENP8 block-1: inactive; TRAIL sens C8: 70.0

What do the screens show for `COc1cc(N=Nc2ccc(C)cc2S(N)(=O)=O)c(C)cc1N`?
SENP8 block-1: 49; TRAIL sens C8: inactive

How did CCCCCCCCCCCCCCCC[N+](C)(C)CCN(Cc1ccc(OC)cc1)c1ncccn1 do in these assays?
SENP7 inh: inactive; SENP8 block-1: inactive; TRAIL sens C8: 53; SENP8 block-2: inactive; SENP6 inh: inactive

How did O=S1(=O)CC(c2ccccc2)=NN=C(c2ccccc2)C1 do in these assays?
SENP8 block-1: inactive; TRAIL sens C8: 75

What do the screens show for `Nc1[nH]n(-c2ccccc2)c(=O)c1N=Nc1ccc2c(c1)OCO2`?
SENP7 inh: 69; SENP8 block-1: 52; TRAIL sens C8: inactive; SENP8 block-2: 52; SENP6 inh: 64; PPC-1+TRAIL kill: inactive

How did CCOC(=O)c1c(-c2ccc(F)cc2)csc1NC(=O)C1CC=CCC1C(=O)O (configuration not stated) do in these assays?
SENP7 inh: inactive; SENP8 block-1: inactive; TRAIL sens C8: inactive; SENP8 block-2: inactive; SENP6 inh: inactive; PPC-1+TRAIL kill: inactive

How did CCOc1ccccc1N(CC(=O)NC(C)(C)C)C(=O)CCC(=O)Nc1nccs1 do in these assays?
SENP7 inh: inactive; SENP8 block-1: inactive; TRAIL sens C8: inactive; SENP8 block-2: inactive; SENP6 inh: inactive

How did CSc1ccc(/C=N/NC(=O)c2ccccc2Cl)cc1 do in these assays?
SENP7 inh: inactive; SENP8 block-1: inactive; TRAIL sens C8: inactive; SENP8 block-2: inactive; SENP6 inh: inactive; PPC-1+TRAIL kill: inactive

What do the screens show for `CCCN(CC(=O)Nc1ccccc1C)C(=O)CCCc1c[nH]c2ccccc12`?
SENP7 inh: inactive; SENP8 block-1: inactive; TRAIL sens C8: inactive; SENP8 block-2: inactive; SENP6 inh: inactive

How did Oc1c(C=Nc2cccc3cccnc23)sc2ccccc12 do in these assays?
SENP7 inh: 74; SENP8 block-2: 87; SENP6 inh: 92; PPC-1+TRAIL kill: inactive

How did O=C(NCCNc1ccc2ccccc2c1)c1cccn2c(=O)c3sccc3nc12 do in these assays?
SENP7 inh: inactive; SENP8 block-2: inactive; SENP6 inh: 56.3; PPC-1+TRAIL kill: inactive

What do the screens show for `COc1ccc(/C=C2/C(=O)N(c3ccccc3)N=C2C)cc1Br`?
SENP7 inh: inactive; SENP8 block-1: 46; TRAIL sens C8: inactive; SENP8 block-2: inactive; SENP6 inh: inactive

Results for OC(c1cccc(CN2CCCCC2)c1)c1ncc(-c2cccc3ccccc23)[nH]1 (configuration not stated) ?
SENP8 block-1: inactive; TRAIL sens C8: inactive

Results for Cc1nc(NC(=O)c2cncc(Br)c2)ccc1Br ?
SENP7 inh: inactive; SENP8 block-1: inactive; TRAIL sens C8: inactive; SENP8 block-2: inactive; SENP6 inh: inactive

Results for Nc1nnc(-c2ccc(Cl)cc2Cl)s1 ?
SENP7 inh: inactive; SENP8 block-1: inactive; TRAIL sens C8: inactive; SENP8 block-2: inactive; SENP6 inh: inactive; PPC-1+TRAIL kill: inactive

Results for Nc1ccc(-c2nc3ccc(N)cc3[nH]2)cc1 ?
SENP7 inh: inactive; SENP8 block-1: inactive; TRAIL sens C8: inactive; SENP8 block-2: inactive; SENP6 inh: inactive; PPC-1+TRAIL kill: inactive

Results for CSc1cccc(NC(=O)c2ccccn2)c1 ?
SENP7 inh: 52; SENP8 block-2: inactive; SENP6 inh: 55; PPC-1+TRAIL kill: inactive

How did CC(=O)Nc1ccc(S(=O)(=O)N(C)c2ccccc2)cc1 do in these assays?
SENP7 inh: inactive; SENP8 block-1: inactive; TRAIL sens C8: inactive; SENP8 block-2: inactive; SENP6 inh: inactive; PPC-1+TRAIL kill: inactive

What do the screens show for `O=C(COc1cccnc1[N+](=O)[O-])NCCc1ccccc1`?
SENP7 inh: inactive; SENP8 block-1: inactive; TRAIL sens C8: inactive; SENP8 block-2: inactive; SENP6 inh: inactive; PPC-1+TRAIL kill: inactive

How did O=C(Cn1c2ccccc2c(=O)c2ccccc21)N/N=C/c1cc([N+](=O)[O-])ccc1N1CCCCCC1 do in these assays?
SENP7 inh: inactive; SENP8 block-1: inactive; TRAIL sens C8: 59.6; SENP8 block-2: inactive; SENP6 inh: inactive; PPC-1+TRAIL kill: inactive

How did O=C(Nc1nsc(-c2ccccc2)n1)c1ccc(F)cc1 do in these assays?
SENP7 inh: inactive; SENP8 block-1: inactive; TRAIL sens C8: inactive; SENP8 block-2: inactive; SENP6 inh: inactive

Results for CCOc1ccc(S(=O)(=O)/N=C(/Nc2ccc(OC)cc2)c2ccccc2)cc1 ?
SENP7 inh: inactive; SENP8 block-1: inactive; TRAIL sens C8: inactive; SENP8 block-2: inactive; SENP6 inh: inactive

What do the screens show for `COc1ccc(-c2cc(C(=O)N3CCCCCC3)no2)cc1OC`?
SENP7 inh: inactive; SENP8 block-1: inactive; TRAIL sens C8: inactive; SENP8 block-2: inactive; SENP6 inh: inactive

How did COc1ccc(C2=NN(S(C)(=O)=O)C(c3cccs3)C2)cc1 (configuration not stated) do in these assays?
SENP7 inh: inactive; SENP8 block-1: inactive; TRAIL sens C8: inactive; SENP8 block-2: inactive; SENP6 inh: inactive; PPC-1+TRAIL kill: inactive

What do the screens show for `O=C(Nc1ccc(-c2cn3ccccc3n2)cc1)c1cccs1`?
SENP7 inh: 52; SENP8 block-1: inactive; TRAIL sens C8: 52; SENP8 block-2: inactive; SENP6 inh: inactive; PPC-1+TRAIL kill: inactive

How did CCCCC1C(=O)N(c2ccccc2)N(c2ccc(O)cc2)C1=O (configuration not stated) do in these assays?
SENP7 inh: inactive; SENP8 block-1: inactive; TRAIL sens C8: 57.1; SENP8 block-2: inactive; SENP6 inh: inactive

What do the screens show for `O=[N+]([O-])c1ccc2c(c1Nc1ccccc1)=NC1(CCCCC1)N=2`?
SENP7 inh: inactive; SENP8 block-1: 45; TRAIL sens C8: inactive; SENP8 block-2: inactive; SENP6 inh: inactive; PPC-1+TRAIL kill: inactive

Screening data from PubChem.
